Results filed as inconclusive are left out. Where a call stands in place of a potency, no number is given. The source made the active and inactive calls. The call rests on the fitted dose curve; in most records, active means well fitted inhibition curve with a large enough effect; inconclusive means small, poorly fitted or top-dose-only effect; inactive means flat fitted curve, though single readings scatter.
What was measured:
Test in all cases: qHTS profiling for inhibitors of Plasmodium falciparum proliferation (AID 504749); further: nearly all actives have a fitted effect of over 60% in size
Settings in all cases: P. falciparum in erythrocytes, SYBR Green DNA, 72 h; series mostly up to 28.7 µM
CP185 = system: CP185
Method in brief: (§1)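 SYBR Green fluorescence of parasite DNA, read after lysis and overnight dark incubation, measured growth over 72 h in erythrocyte culture at 0.3% parasitemia and 2.5% hematocrit. Data normalised to DMSO and 0.29 uM artemisinin, with plate-drift correction.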

CP191 = system: CP191
Method in brief: as §1

CP192 = system: CP192
Method in brief: as §1

CP194 = system: CP194
Method in brief: as §1

CP203 = system: CP203
Method in brief: as §1

CP215 = system: CP215
Method in brief: as §1

CP217 = system: CP217
Method in brief: as §1

CP237 = system: CP237
Method in brief: as §1

CP238 = system: CP238
Method in brief: as §1

CP247 = system: CP247
Method in brief: as §1

CP250 = system: CP250
Method in brief: as §1

CP252 = system: CP252
Method in brief: as §1

CP260 = system: CP260
Method in brief: as §1

CP262 = system: CP262
Method in brief: as §1

CP265 = system: CP265
Method in brief: as §1

CP201 = system: CP201
Method in brief: as §1

CP211 = system: CP211
Method in brief: as §1

CP256 = system: CP256
Method in brief: as §1

CP268 = system: CP268
Method in brief: as §1

CP266 = system: CP266
Method in brief: as §1
Potency means the concentration at half of the fitted maximal effect.

| Structure (SMILES) | Potency (CP185) | Potency (CP191) | Potency (CP192) | Potency (CP194) | Potency (CP203) | Potency (CP215) | Potency (CP217) | Potency (CP237) | Potency (CP238) | Potency (CP247) | Potency (CP250) | Potency (CP252) | Potency (CP260) | Potency (CP262) | Potency (CP265) | Potency (CP201) | Potency (CP211) | Potency (CP256) | Potency (CP268) | Potency (CP266) |
| --- | --- | --- | --- | --- | --- | --- | --- | --- | --- | --- | --- | --- | --- | --- | --- | --- | --- | --- | --- | --- |
| Clc1ccc(CO/N=C(\Cn2ccnc2)c2ccc(Cl)cc2Cl)c(Cl)c1 | 10 µM (active) | 3.98 µM (active) | 16.9 µM (active) | 10.7 µM (active) | 5.36 µM (active) | 6.75 µM (active) | 3.98 µM (active) | 3.98 µM (active) | 5.01 µM (active) | 4.47 µM (active) | 7.08 µM (active) | 6.31 µM (active) | 7.08 µM (active) | 15.1 µM (active) | 4.47 µM (active) | – | – | – | – | – |
| C[N+](C)(C)CCOC(=O)C(O)(c1ccccc1)c1ccccc1 | inactive | inactive | inactive | inactive | inactive | inactive | inactive | inactive | inactive | inactive | inactive | inactive | inactive | inactive | inactive | inactive | inactive | inactive | inactive | – |
| Cc1c(Cl)c(=O)oc2cc(OP(=O)(OCCCl)OCCCl)ccc12 | – | 10 µM (active) | – | 9.53 µM (active) | 8.49 µM (active) | 9.53 µM (active) | 8.91 µM (active) | 7.94 µM (active) | 8.91 µM (active) | – | 8.91 µM (active) | 8.91 µM (active) | – | 7.57 µM (active) | 7.94 µM (active) | 13.5 µM (active) | 9.53 µM (active) | 10 µM (active) | 12 µM (active) | – |
| O=C(NC(=O)c1c(F)cccc1F)Nc1cc(Cl)c(OC(F)(F)C(F)C(F)(F)F)cc1Cl (stereo unspecified) | – | – | inactive | inactive | inactive | inactive | – | – | – | – | – | – | 10 µM (active) | inactive | 7.94 µM (active) | inactive | inactive | 8.91 µM (active) | inactive | inactive |
| COc1ccc(CN2CCNCC2)c(OC)c1OC | inactive | inactive | inactive | – | – | – | inactive | inactive | inactive | inactive | inactive | inactive | inactive | inactive | inactive | – | – | inactive | – | – |
| CN1C(=O)[C@@H](NC(=O)c2cc3ccccc3[nH]2)N=C(c2ccccc2)c2ccccc21 | – | – | – | – | – | – | – | – | – | inactive | – | – | – | inactive | – | inactive | – | – | – | – |
| O=C(CCCN1CCC(n2c(=O)[nH]c3ccccc32)CC1)c1ccc(F)cc1 | – | 1 µM (active) | – | – | 4.55 µM (active) | 4.55 µM (active) | 3.98 µM (active) | 1.41 µM (active) | 3.55 µM (active) | 3.55 µM (active) | 2.82 µM (active) | – | 1.58 µM (active) | inactive | 1.12 µM (active) | – | – | 3.55 µM (active) | 3.61 µM (active) | – |
| ClC1=C(Cl)C2(Cl)C(CBr)CC1(Cl)C2(Cl)Cl (stereo unspecified) | inactive | inactive | inactive | inactive | inactive | inactive | inactive | inactive | inactive | inactive | inactive | inactive | – | inactive | inactive | inactive | inactive | inactive | inactive | inactive |
| CC(Cc1ccccc1)NCc1ccccc1Cl (stereo unspecified) | – | inactive | inactive | – | – | inactive | – | – | – | – | inactive | – | – | inactive | 11.2 µM (active) | inactive | inactive | – | – | inactive |
| CCCCCCCCC(=O)NCc1ccc(O)c(OC)c1 | inactive | inactive | inactive | inactive | inactive | inactive | inactive | inactive | inactive | inactive | inactive | inactive | inactive | inactive | inactive | inactive | inactive | inactive | inactive | – |
| OC(O)C(Cl)(Cl)Cl | inactive | – | inactive | inactive | inactive | inactive | inactive | inactive | inactive | inactive | inactive | inactive | inactive | inactive | – | inactive | inactive | inactive | inactive | – |
| Nc1ccc(N)cc1 | – | – | inactive | – | – | – | – | inactive | – | 8.91 µM (active) | 12.6 µM (active) | – | inactive | – | – | – | – | – | – | inactive |
| CN1C[C@@H](NS(=O)(=O)N(C)C)C[C@@H]2c3cccc4c3c(cn4C)C[C@H]21 | inactive | inactive | – | inactive | inactive | inactive | inactive | – | inactive | inactive | inactive | inactive | – | inactive | inactive | inactive | – | – | inactive | – |
| N#Cc1nn(-c2c(Cl)cc(C(F)(F)F)cc2Cl)c(N)c1S(=O)C(F)(F)F (stereo unspecified) | – | 6.31 µM (active) | – | 15.1 µM (active) | – | – | 8.91 µM (active) | 5.01 µM (active) | – | – | 11.2 µM (active) | – | 8.91 µM (active) | 10.7 µM (active) | – | 13.5 µM (active) | – | – | 6.01 µM (active) | – |
| O=C1NCN(c2ccccc2)C12CCN(CCCOc1ccc(F)cc1)CC2 | – | – | inactive | – | – | inactive | – | 5.01 µM (active) | – | – | – | inactive | – | inactive | – | inactive | – | inactive | – | – |
| CN1C(=O)CN=C(c2ccccc2)c2cc([N+](=O)[O-])ccc21 | inactive | inactive | inactive | inactive | inactive | – | inactive | inactive | inactive | inactive | inactive | inactive | inactive | inactive | inactive | inactive | inactive | inactive | inactive | inactive |

| Structure (SMILES) | Potency (CP185) | Potency (CP191) | Potency (CP192) | Potency (CP194) | Potency (CP203) | Potency (CP215) | Potency (CP217) | Potency (CP237) | Potency (CP238) | Potency (CP247) | Potency (CP250) | Potency (CP252) | Potency (CP260) | Potency (CP262) | Potency (CP265) | Potency (CP201) | Potency (CP211) | Potency (CP256) | Potency (CP268) | Potency (CP266) |
| --- | --- | --- | --- | --- | --- | --- | --- | --- | --- | --- | --- | --- | --- | --- | --- | --- | --- | --- | --- | --- |
| C#C[C@]1(O)CC[C@H]2[C@@H]3CCC4=CC(=O)CCC4=C3C=C[C@@]21CC | – | 3.16 µM (active) | inactive | – | – | – | – | 0.178 µM (active) | – | 3.55 µM (active) | – | – | – | – | – | – | inactive | – | – | – |
| O=C(O)c1nn(Cc2ccc(Cl)cc2Cl)c2ccccc12 | inactive | inactive | inactive | inactive | – | inactive | inactive | inactive | inactive | inactive | inactive | inactive | inactive | inactive | inactive | inactive | inactive | inactive | inactive | inactive |
| CCN(CC)CCOC(=O)C(C)(c1ccccc1)c1ccccc1 | – | – | inactive | – | 7.57 µM (active) | – | – | – | – | – | – | – | – | – | – | inactive | – | – | – | – |
| c1cc2c(c(N3CCNCC3)c1)OCCO2 | inactive | inactive | inactive | inactive | inactive | inactive | inactive | inactive | inactive | inactive | inactive | inactive | inactive | inactive | inactive | inactive | inactive | inactive | inactive | – |
| CN1CCc2cc(Cl)c(O)cc2[C@H]2c3ccccc3CC[C@@H]21 | – | – | inactive | – | – | – | – | 5.62 µM (active) | – | – | – | – | – | inactive | – | inactive | – | – | – | – |
| CCS(=O)(=O)C(C)(C)S(=O)(=O)CC | inactive | inactive | inactive | inactive | inactive | inactive | inactive | inactive | inactive | inactive | inactive | inactive | inactive | inactive | inactive | inactive | – | inactive | inactive | inactive |
| CC[C@]1(O)CC[C@H]2[C@@H]3CCC4=CCCC[C@@H]4[C@H]3CC[C@@]21C | – | – | inactive | inactive | inactive | inactive | – | inactive | inactive | inactive | – | inactive | inactive | inactive | – | inactive | inactive | – | inactive | inactive |
| C[C@]12C=CC(=O)C=C1CC[C@@H]1[C@@H]2CC[C@@]2(C)[C@H]1CC[C@]2(C)O | inactive | inactive | – | – | – | – | inactive | inactive | inactive | inactive | inactive | inactive | inactive | inactive | inactive | – | – | inactive | – | – |
| COC(=O)C1=CCCN(C)C1 | inactive | inactive | inactive | inactive | inactive | inactive | inactive | inactive | inactive | inactive | inactive | inactive | – | inactive | inactive | inactive | inactive | inactive | inactive | inactive |
| CC(C)(O)C(Cl)(Cl)Cl | – | 3.16 µM (active) | – | – | 10.7 µM (active) | 8.49 µM (active) | – | 3.16 µM (active) | 10 µM (active) | 10 µM (active) | 12.6 µM (active) | – | 3.55 µM (active) | inactive | 2.51 µM (active) | – | – | 10 µM (active) | 6.01 µM (active) | – |
| Oc1ccc2[nH]cc(CCCCN3CC=C(c4ccccc4)CC3)c2c1 | – | – | – | – | – | – | – | 5.62 µM (active) | – | 7.08 µM (active) | – | – | – | – | – | – | – | – | – | – |
| COCC(=O)N(c1c(C)cccc1C)C(C)C(=O)OC (stereo unspecified) | – | – | inactive | inactive | inactive | inactive | – | inactive | – | – | – | – | inactive | inactive | – | inactive | inactive | inactive | inactive | inactive |
| C=CCOC(Cn1ccnc1)c1ccc(Cl)cc1Cl (stereo unspecified) | – | – | – | 15.1 µM (active) | 9.53 µM (active) | 12 µM (active) | 11.2 µM (active) | 4.47 µM (active) | – | – | 10 µM (active) | – | 10 µM (active) | inactive | – | – | – | inactive | 15.1 µM (active) | – |
| C[C@]12Cc3nonc3C[C@@H]1CC[C@@H]1[C@@H]2CC[C@@]2(C)[C@H]1CC[C@]2(C)O | inactive | inactive | inactive | – | inactive | inactive | – | inactive | inactive | inactive | inactive | inactive | inactive | inactive | inactive | inactive | inactive | inactive | inactive | inactive |
| NC(=O)OCCCc1ccccc1 | inactive | inactive | inactive | inactive | – | inactive | inactive | inactive | inactive | inactive | inactive | inactive | inactive | inactive | inactive | inactive | inactive | inactive | inactive | inactive |

Source: PubChem BioAssay (NCATS)
